Hit rate of the full screen: of about 5,600 compounds, about 4,400 (79%) were called active. So high a share suggests a set chosen from earlier hits. Only a sample is shown. Values without a mark were called inactive. No stated cut-off is given here; in the data, active means inhibition above about 27%; inactive means the rest.
Each compound was assayed against Fructose-bisphosphate aldolase (Mycobacterium tuberculosis (strain ATCC 25618 / H37Rv)) (UniProt P9WQA3) (assay: M. tuberculosis aldolase blockers, biochemical, fluorescence, strain H37Rv, confirmation (AID 651616;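 further: 0% = vehicle wells and 100% = reference inhibitor wells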)). Settings: purified M. tuberculosis FBA, fluorescence read-out, at 1 µM, stronger effect = higher value.
Sequence of Fructose-bisphosphate aldolase (Mycobacterium tuberculosis (strain ATCC 25618 / H37Rv)) (P9WQA3 whole entry, looked up): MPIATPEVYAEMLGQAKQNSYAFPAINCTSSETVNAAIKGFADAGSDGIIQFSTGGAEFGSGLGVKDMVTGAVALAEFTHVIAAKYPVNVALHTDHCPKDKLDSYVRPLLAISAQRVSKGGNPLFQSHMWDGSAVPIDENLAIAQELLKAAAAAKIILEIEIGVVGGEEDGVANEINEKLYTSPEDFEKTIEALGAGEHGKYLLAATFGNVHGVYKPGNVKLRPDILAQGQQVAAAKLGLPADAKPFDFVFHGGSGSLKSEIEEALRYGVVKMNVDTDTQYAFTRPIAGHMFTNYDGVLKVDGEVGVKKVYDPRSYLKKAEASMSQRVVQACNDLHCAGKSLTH

SMILES | inhibition
CCC(=O)Nc1ccc2nn(-c3ccc(F)cc3)nc2c1 | 88% (active)
NC(=O)C1CCN(C(=O)COc2ccc3c4c(c(=O)oc3c2)CCC4)CC1 | -0.32%
CCOC(=O)N1CCN(C(=O)c2cc3c(ccc4ccccc43)oc2=O)CC1 | 4.05%
C#Cc1cc(N2CCN(C(=O)c3ccoc3)CC2)n2nc(-c3cccc(Cl)c3)cc2n1 | 85.9% (active)
CCCCOc1ccc(-c2nnc(-c3ccco3)o2)cc1 | 174% (active)
CCOC(=O)CSc1nc2c(c(=O)n(Cc3ccccc3Cl)c(=O)n2C)n1C | 48.6% (active)
CCN1CCN(C(=O)c2cc3cc4ccc(OC)cc4nc3s2)CC1 | 96.2% (active)
O=C1C(=O)N(c2ccccc2)C(c2ccccc2)C1c1ccccc1 (stereo not given) | 13.8%
CCOC(=O)c1c(-c2ccccc2)oc2ccc(OCC(N)=O)cc12 | 148% (active)
COc1ccc(-c2nc3cc(C)ccn3c2NC2CCCCC2)cc1SC1CCCCC1 | 53.2% (active)
CCCC/C=C/c1cccc2nncn12 | 68.8% (active)
O=C(CCc1ccccc1)Nc1cccc(-c2nnc(-c3ccco3)o2)c1 | 91% (active)
Cc1cc(S(=O)(=O)c2cc3ccc(O)c(C)c3oc2=O)ccc1F | 44.7% (active)
Cc1ccc2nc(/C(C#N)=C\c3ccc(OC(=O)c4cccs4)cc3)[nH]c2c1 | 53.5% (active)
CN(C)c1ccc(/C=N/NC(=O)C(O)c2ccc(Br)cc2)cc1 (stereo not given) | 72.9% (active)
CC1(C(=O)NCc2ccco2)Cc2c(-c3ccc4c(c3)OCO4)ccnc2O1 (stereo not given) | 7.76%
COc1ccc(-n2cc(CN(C)Cc3n[nH]c(=O)[nH]3)c(-c3cccc(F)c3)n2)cc1 | 44.3% (active)
O=C(CN1C(=O)c2cccc3cccc(c23)C1=O)N1CCCCC1 | 70.8% (active)
O=C(Nc1cccc2ccccc12)N1CCC2(CC1)OCCO2 | 124% (active)
Cc1nc2ccc(NC(=O)N3CCC(c4ccccc4)C3)cc2nc1C (stereo not given) | 98.1% (active)

SMILES | inhibition
COC(=O)c1noc(C)c1-c1ccnn1C(=O)c1ccc(Cl)cc1 | 57.6% (active)
c1ccc(Cc2c(-c3ccco3)nc3c4ccccc4ccn23)cc1 | 137% (active)
COc1cccc(NC(=O)CN(C)CC(=O)Nc2ccc3c(c2)CCC3)c1 | 89% (active)
CCCc1cc(=O)oc2c(C)c(OCC(=O)N3CCC(C(=O)O)CC3)ccc12 | -5.02%
CCOc1ccc2nc(Nc3nc4ccc(NC(C)=O)cc4s3)sc2c1 | 19%
COc1cccc(NC(=O)CN(C)C(=O)/C=C/c2cc(OC)ccc2OC)c1 | 105% (active)
Cc1c(OC(C)C(=O)N[C@@H](Cc2ccccc2)C(=O)O)ccc2c3c(c(=O)oc12)CCCC3 (stereo not given in full) | 5.53%
COc1ccc2oc(=O)c(C(=O)NCc3ccccn3)cc2c1 | 10.3%
CCOc1ccc(-c2nnc(-c3ccco3)o2)cc1 | 106% (active)
O=C(NCCCN1CCOCC1)c1cnn2c(-c3ccccc3)cc(-c3ccccc3)nc12 | 96.2% (active)
COc1ccc2nc(-c3ccccn3)ccc2c1 | 116% (active)
Cc1cc(C)c2nc3nc(C)cc(C)c3c(N)c2c1 | 41.1% (active)
Cc1cc(=O)oc2c1ccc1ccccc12 | 88.8% (active)
COC(=O)CSc1nc(C)c2ccc(OC)cc2n1 | -3.91%
Cc1cc(C)nc(SCc2cn3c(C)cc(C)nc3n2)n1 | 102% (active)
COC(=O)c1c(C)c(C)nc(N)c1C#N | 56.3% (active)
COC(=O)c1c(-c2ccsc2)oc2ccc(-c3cc(OC)c(OC)c(OC)c3)cc12 | 2.75%
CCCCC(NS(=O)(=O)c1ccc(C)cc1)C(=O)Oc1ccc2c3c(c(=O)oc2c1)CCC3 (stereo not given) | 81.2% (active)
COCCNc1nc(-n2nc(C)cc2C)nc2sc3c(c12)CCCC3 | 109% (active)
COC(=O)COc1cc(C)cc2oc(=O)c3c(c12)CCCC3 | 124% (active)

SMILES | inhibition
COc1ccc2c(c1)cc1n2CCN=C1NN | 108% (active)
COc1ccc(C2CC(c3cccs3)=NN2c2ccc(F)cc2)cc1OC (stereo not given) | 101% (active)
CCc1ccc(-c2cc(C(=O)NCc3ccco3)c3ccccc3n2)s1 | -6.79%
Nc1ccccc1-c1nc2ccncc2[nH]1 | 3.13%
CC(C)=NN1C(=O)c2ccccc2NC1(C)C | 178% (active)
COCCCn1c(C(=O)NC2CCCCC2)cc2c(=O)n3cccc(C)c3nc21 | 66.3% (active)
OC[C@@H]1CN(Cc2cccs2)C[C@H](n2cnc3c(Nc4ccccc4)ncnc32)O1 | 90.6% (active)
CC[C@@H](C)[C@H](NC(=O)CCc1c(C)c2cc3c4c(oc3c(C)c2oc1=O)CCCC4)C(=O)O | 88.9% (active)
CC(C)c1nc(N2CCOCC2)c(C#N)c2c1COC(C)(C)C2 | 37.2% (active)
C=CCn1c(CCNC(=O)c2ccccc2F)nnc1SCC(=O)Nc1ccc(OC)cc1 | 586% [above what the read-out allows, likely interference] (active)
COCCCNC(=O)/C(C#N)=C/c1c(N2CCCCCC2)nc2ccccn2c1=O | 60.9% (active)
CN1C(=O)c2ccc(NC(=O)c3c(F)c(F)c(F)c(F)c3F)cc2C1=O | 822% [above what the read-out allows, likely interference] (active)
COCCNc1cc(-c2ccccc2)nc2cc(-c3cccc(F)c3)nn12 | 133% (active)
O=C(O)/C=C/c1cn(-c2ccccc2)nc1-c1cccs1 | 92.4% (active)
CCCN(C(=O)CSc1nnc(N)s1)c1c(N)n(Cc2ccccc2)c(=O)[nH]c1=O | 59.2% (active)
CC(C)(C)NC(=O)COc1ccc(CNc2ccc3[nH]c(=O)[nH]c3c2)cc1 | 1.48%
CC1=CC2=NC(=O)CC(C)(C(=O)N(CC(=O)NC(C)(C)C)Cc3ccccc3)N2C=C1 (stereo not given) | 4.13%
O=C1OCCN1C(=O)[C@H]1[C@H](c2ccc(F)cc2)C(c2ccccc2)=NN1c1ccc(Br)cc1 | 65.6% (active)
COc1cc(C(F)(F)F)nc2c(Br)c(C(C)(C)C)nn12 | 66.4% (active)
Cn1cc(-c2ccccc2)cc(C#N)c1=O | 79.6% (active)

Source: PubChem BioAssay AID651616 (The Scripps Research Institute Molecular Screening Center, 2012)
